{
  "source": "ChEMBL document CHEMBL4808148",
  "about": "“HDAC6 screening dataset using tau-based substrate in an enzymatic assay yields selective inhibitors and activators” (2021)",
  "note": "Screen size: about 5,600 compounds; about 390 (7%) showed an effect of 50% or more. This is one part of a sample in which strong results are shown more often than they occur.",
  "data": [
    {"target": "T1, Protein deacetylase HDAC6 (Homo sapiens) (UniProt Q9UBN7)", "T1 sequence (whole entry)": "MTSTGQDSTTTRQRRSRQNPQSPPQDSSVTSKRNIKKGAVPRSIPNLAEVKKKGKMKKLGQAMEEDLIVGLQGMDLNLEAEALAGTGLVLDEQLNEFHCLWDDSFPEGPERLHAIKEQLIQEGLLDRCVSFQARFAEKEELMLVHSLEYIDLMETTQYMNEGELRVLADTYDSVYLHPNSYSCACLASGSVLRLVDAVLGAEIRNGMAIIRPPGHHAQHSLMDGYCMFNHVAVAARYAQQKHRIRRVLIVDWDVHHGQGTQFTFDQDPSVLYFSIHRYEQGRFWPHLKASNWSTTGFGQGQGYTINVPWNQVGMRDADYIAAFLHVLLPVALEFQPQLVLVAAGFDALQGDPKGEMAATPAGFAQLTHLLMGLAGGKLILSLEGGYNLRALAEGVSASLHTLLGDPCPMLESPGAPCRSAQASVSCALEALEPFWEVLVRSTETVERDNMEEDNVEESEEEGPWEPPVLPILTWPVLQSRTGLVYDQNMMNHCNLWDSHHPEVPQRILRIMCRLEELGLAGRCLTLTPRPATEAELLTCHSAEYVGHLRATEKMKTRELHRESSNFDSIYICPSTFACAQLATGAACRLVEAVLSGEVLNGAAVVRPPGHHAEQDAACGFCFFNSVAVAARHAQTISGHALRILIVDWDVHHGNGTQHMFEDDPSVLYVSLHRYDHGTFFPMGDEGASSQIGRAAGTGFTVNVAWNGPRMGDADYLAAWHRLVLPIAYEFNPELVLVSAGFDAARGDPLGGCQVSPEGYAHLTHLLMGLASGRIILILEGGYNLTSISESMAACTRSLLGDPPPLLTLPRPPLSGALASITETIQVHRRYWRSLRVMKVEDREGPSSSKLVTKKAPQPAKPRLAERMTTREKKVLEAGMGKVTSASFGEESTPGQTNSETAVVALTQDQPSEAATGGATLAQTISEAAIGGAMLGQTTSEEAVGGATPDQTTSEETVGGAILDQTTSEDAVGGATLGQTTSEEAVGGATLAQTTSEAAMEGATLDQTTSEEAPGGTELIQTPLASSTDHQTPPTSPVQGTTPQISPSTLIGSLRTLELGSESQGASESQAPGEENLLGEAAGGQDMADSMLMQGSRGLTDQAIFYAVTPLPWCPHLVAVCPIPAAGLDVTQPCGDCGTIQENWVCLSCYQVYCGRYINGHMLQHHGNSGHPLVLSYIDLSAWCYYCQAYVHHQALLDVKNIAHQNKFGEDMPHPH", "conditions": "at 10 µM", "units": {"inhibition": "%"}, "values": [
      {"smiles": "CO/N=C(\\C(=O)N[C@@H]1C(=O)N2C(C(=O)O)=C(CSc3nc(C)c(CC(=O)O)s3)CS[C@H]12)c1csc(N)n1", "inhibition": 2.2},
      {"smiles": "Nc1ccc(C(=O)OCC(O)CO)cc1", "note": "(stereo unspecified)", "inhibition": 14.1},
      {"smiles": "CCOC(=O)c1ccccc1OC(N)=O", "inhibition": 7.12},
      {"smiles": "Cc1ncc(C[n+]2csc(CCOP(=O)(O)OP(=O)(O)O)c2C)c(N)n1", "inhibition": 37.8},
      {"smiles": "O=C(OCC(COC(=O)c1cccnc1)(COC(=O)c1cccnc1)COC(=O)c1cccnc1)c1cccnc1", "inhibition": 7.98},
      {"smiles": "CSCC[C@H](NC(=O)[C@H](Cc1ccccc1)NC(=O)CNC(=O)CNC(=O)[C@@H](N)Cc1ccc(O)cc1)C(=O)O", "inhibition": -7.67},
      {"smiles": "CN1c2ccccc2C(NCCCCCCC(=O)O)c2ccc(Cl)cc2S1(=O)=O", "note": "(stereo unspecified)", "inhibition": 64.5},
      {"smiles": "O=[N+]([O-])c1cc(Cl)ccc1S(=O)(=O)c1ccccc1", "inhibition": 13.8},
      {"smiles": "COc1cc(C(=O)NCCCCCC(=O)O)cc(OC)c1OC", "inhibition": 0.73},
      {"smiles": "O=C1C(=Cc2cccnc2)C(=O)c2ccccc21", "inhibition": 27.6},
      {"smiles": "Cc1cc(Nc2ncnc3ccc(NC4=NC(C)(C)CO4)cc23)ccc1Oc1ccn2ncnc2c1", "inhibition": -3.24},
      {"smiles": "CC(C)OC(=O)Nc1cccc(Cl)c1", "inhibition": 81},
      {"smiles": "CN[C@@H]1Cc2cccc3[nH]c(=O)n(c23)C1", "inhibition": 4.82},
      {"smiles": "NC(=O)NCCN1CCN(c2cccc(C(F)(F)F)c2)CC1", "inhibition": 22},
      {"smiles": "CN(C)CCCSc1ccccc1NC(=O)/C=C/c1ccccc1", "inhibition": 97.2},
      {"smiles": "Cc1nc[nH]c1CCN", "inhibition": 0.18},
      {"smiles": "COc1cn(-c2ccc(-n3cccn3)cc2F)nc(-c2ccnn2-c2ccccc2)c1=O", "inhibition": 0},
      {"smiles": "NC(=O)c1[nH]cnc1O", "inhibition": 3.67},
      {"smiles": "C#Cc1cncc([C@@H]2CCCN2C)c1", "inhibition": 18.9},
      {"smiles": "C[C@@H](C(=O)O)c1ccc(-c2ccccc2)c(F)c1", "inhibition": 0.12},
      {"smiles": "CCC[N+]12C3C[C@H](C4C(O)[C@]5(C[C@@H]41)c1ccccc1N(C)[C@@H]35)[C@H](CC)[C@H]2O", "note": "(stereo partly specified)", "inhibition": 26.3},
      {"smiles": "CCC(CC)n1ccc2c(C(=O)NCc3c(C)cc(C)[nH]c3=O)cc(C#N)cc21", "inhibition": 15.2},
      {"smiles": "Cc1ccc(Cl)c(OCC(O)CNC(C)(C)C)c1", "note": "(stereo unspecified)", "inhibition": 14.8},
      {"smiles": "CCCC(=O)c1cc(F)ccc1OCC(O)CNC(C)(C)C", "note": "(stereo unspecified)", "inhibition": -1.16},
      {"smiles": "c1ccc2sc(SNC3CCCCC3)nc2c1", "inhibition": 80},
      {"smiles": "Nc1nc(Nc2ccc3c(c2)CC[C@@H](N2CCCC2)CC3)nn1-c1cc2c(nn1)-c1ccccc1CCC2", "inhibition": 2.38},
      {"smiles": "CCCOc1ccc2c(c1)CC[C@@H]1[C@@H]2CC[C@]2(C)[C@@H](OC)CC[C@@H]12", "inhibition": -9.5},
      {"smiles": "CON(C)C(=O)[C@H](O)[C@H](Cc1ccccc1)NC(=O)c1cc2cc(Cl)ccc2[nH]1", "inhibition": 5.68},
      {"smiles": "O=c1c2c[nH]c3ccccc3c-2nn1-c1ccc(Cl)cc1", "inhibition": 97.1},
      {"smiles": "CCC(C)c1ccc(NC(=O)Cn2cnc3c2c(=O)n(C)c(=O)n3C)cc1", "note": "(stereo unspecified)", "inhibition": 18.1},
      {"smiles": "NC(Cc1ccc(O)cc1)C(=O)O", "note": "(racemic)", "inhibition": 12.8},
      {"smiles": "O=C1CCC2CCC(=O)N12", "inhibition": 5.05},
      {"smiles": "C[C@@H](O[C@H]1OCCN(Cc2nn[nH]c2CN(C)C)[C@H]1c1ccc(F)cc1)c1cc(C(F)(F)F)cc(C(F)(F)F)c1", "inhibition": 12.9},
      {"smiles": "C[C@]12C=CC(=O)C=C1CC[C@@H]1[C@@H]2[C@@H](O)C[C@@]2(C)[C@H]1CC[C@]2(O)C(=O)COP(=O)(O)O", "inhibition": 22.1},
      {"smiles": "COc1cccc2c1C(=O)c1c(O)c3c(c(O)c1C2=O)C[C@@](O)(/C(CO)=N/NC(=O)CCCCCN1C(=O)C=CC1=O)C[C@@H]3O[C@H]1C[C@H](N)[C@H](O)[C@H](C)O1", "inhibition": 26.7},
      {"smiles": "Oc1cccc(Nc2ccc(Nc3cccc(O)c3)nn2)c1", "inhibition": 79.8},
      {"smiles": "NC(=O)OCCCc1ccccc1", "inhibition": 15.1},
      {"smiles": "C[C@]12C=CC(=O)N[C@@H]1CC[C@@H]1[C@@H]2CC[C@]2(C)[C@@H](C(=O)Nc3cc(C(F)(F)F)ccc3C(F)(F)F)CC[C@@H]12", "inhibition": 34.1},
      {"smiles": "COC(=O)N[C@@H](C)CNc1nccc(-c2cn(C(C)C)nc2-c2cc(Cl)cc(NS(C)(=O)=O)c2F)n1", "inhibition": -2.53},
      {"smiles": "Cc1ccc(NCCCc2ccccc2)c(N)c1", "inhibition": 78.2},
      {"smiles": "CC(=O)c1ccc2c(c1)N(CCCN(C)C)c1ccccc1S2", "inhibition": 43.7},
      {"smiles": "CC(C)(C)Nc1nc(Nc2ccc(C(N)=O)cc2)cc(N)c1C#N", "inhibition": 26.8},
      {"smiles": "CCO[C@@H]1OC(=O)C[C@@H]1NC(=O)[C@@H]1CCCN1C(=O)[C@@H](NC(=O)c1ccc(N)c(Cl)c1)C(C)(C)C", "inhibition": 12.6},
      {"smiles": "CC1(C)CCC(C)(C)c2cc(Cn3cccn3)c(/C=C/c3ccc(C(=O)O)cc3)cc21", "inhibition": -7.51},
      {"smiles": "CC[C@H]1[C@@H](O)[C@@H]2[C@H](CC[C@]3(C)[C@@H]([C@H](C)CCOS(=O)(=O)O)CC[C@@H]23)[C@@]2(C)CC[C@@H](O)C[C@@H]12", "inhibition": -1.78},
      {"smiles": "CCOC(=O)[C@H](CCc1ccccc1)N[C@@H](C)C(=O)N1C(=O)N(C)C[C@H]1C(=O)O", "inhibition": 15.9}
    ]}
  ]
}
